This is an account of results in PubChem BioAssay AID2685 (National Center for Advancing Translational Sciences (NCATS), 2010).

The whole screen tested about 320,000 compounds, of which about 2,100 (0.66%) were called active. Inconclusive results (about 53%) are left out. The call rests on the fitted dose curve; in most records, active means well fitted inhibition curve with a large enough effect in the signal ratio, with a control signal flat (not every such curve was filed as active); inconclusive means small, poorly fitted or top-dose-only effect, or effect the other way, or a change in a side signal; inactive means flat fitted curve, though single readings scatter; the % refers to the signal ratio. For the sample, actives were picked, then their nearest neighbours and some compounds at random.
Potency means the concentration at half of the fitted maximal effect.

This test can be described thus: qHTS Assay for Lipid Storage Modulators in Drosophila S3 Cells.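 On cell number change: cells counted by Cell Tracker Red CMTPX staining in the red channel.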 On lipid storage change, negative = inhibition: on the % scale 0 is the no-effect control and ±100 the full control effect. The settings on record: BODIPY lipid droplet fluorescence, 18-24 h, cells fed with added oleic acid; cell number change: measured here: cell count max response; series mostly up to 46.1 µM; lipid storage change, negative = inhibition: at the top concentration. Put shortly: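 Drosophila S3 cells got compounds at several concentrations plus oleic acid (400 uM solution). Laser-scanning cytometry with 488 nm excitation read lipid droplets at 500-530 nm and cells at 575-640 nm. Percent activity was relative to 20 uM Triacsin C.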
As for `O=C(O)CN1C(=O)C(=O)N(Cc2ccccc2F)C1=O`, the “lipid storage change, negative = inhibition” value was 17% (inactive) and the cell number change stood at 9.39%. With `c1ccc(C(c2ccccc2)N2CCN(c3ccc4ccccc4n3)CC2)cc1`, the “lipid storage change, negative = inhibition” value was -1.57% (inactive) and the cell number change was 9.37%.

Consider `O=C(/C=C/c1ccc(F)cc1)NCc1cccs1`, for which the “lipid storage change, negative = inhibition” value is 20.7% (inactive) and the cell number change was 12.4%. As to `COc1ccccc1CNS(=O)(=O)c1ccc(-n2cccn2)cc1`, the molecule was classed as inactive and the cell number change was -13.2%. `CCNC(=O)n1nccc1C(C)Oc1ccccc1` (stereo not drawn): the “lipid storage change, negative = inhibition” value was 7.19% (inactive) and the cell number change was 17.8%. For `CCOC(=O)c1ccccc1NC(=S)N1CCC(C)CC1`, in that order: 29.6% (inactive) and -4.08%. On the same counts, the results for `COc1ccc(/C=C/c2cc(C(F)(F)F)[nH]c(=O)n2)cc1OC` are -12.5% (inactive) and 7.45%. For `COc1ccc(C(=O)Nc2cnc(NC(=O)c3cccs3)cc2C)cc1`, in that order: 25.6% (inactive) and -9.21%. `CC(NC(=O)c1ccco1)c1nc(-c2ccccc2)no1` (stereo not drawn): the Potency is 25.9 µM (active) and the cell number change is 24.3%. Regarding `C=C(C)Cn1c(SCC(=O)O)nnc1-c1ccc(C(C)(C)C)cc1`, the Potency was 29.1 µM (active) and the cell number change was -3.69%.

Consider `CC(C)(C)C1CCc2c(sc(NC(=O)CSc3nnc(-c4ccccc4)o3)c2C#N)C1` (stereo not drawn), for which the Potency was 4.11 µM (active) and the cell number change was -0.658%. `C=CCn1c(=O)c2c(nc(-n3nc(C)cc3C)n2C)n(C)c1=O`: the outcome was inactive.

`O=c1c(Cl)c(NCc2ccco2)cnn1C12CC3CC(CC(C3)C1)C2`: the molecule was called inactive and the cell number change is -8.21%. Consider `Cc1cc(=O)[nH]c(SCC(N)=O)c1C#N`, for which the Potency is 23.1 µM (active) and the cell number change was -10.4%. Turning to `O=C(NCCN1C(=O)S/C(=C/c2cccnc2)C1=O)c1cccs1`, the Potency was 2.31 µM (active) and the cell number change is -5.78%.

`Cc1ccc(C(=O)C2=C(O)C(=O)N(Cc3cccnc3)C2c2ccc(Br)cc2)o1` (stereo not drawn): the “lipid storage change, negative = inhibition” value was 22% (inactive) and the cell number change was determined as 4.99%. For `Cc1ccc(SCc2ccc(C(=O)NCc3cccnc3)cc2)cc1`, in that order: -18.4% (inactive) and 5.01%.

Regarding `O=C(NCc1ccccn1)c1ccc2c(=O)n3nc(Nc4ccccc4)sc3nc2c1`, the Potency is 4.11 µM (active). In the case of `CC[C@@H](NS(=O)(=O)c1ccc(C)cc1)C(=O)Oc1ccc2c3c(c(=O)oc2c1)CCC3`, the “lipid storage change, negative = inhibition” value was -5.22% (inactive) and the cell number change is 4.66%. On the same counts, the results for `O=C1C(=O)N(CCN2CCOCC2)C(c2cccnc2)/C1=C(/O)c1ccccc1` (stereo not drawn) are 16.1% (inactive) and 0.678%. Turning to `O=C(CSc1ccccn1)N1CCN(c2ncc(C(F)(F)F)cc2Cl)CC1`, the “lipid storage change, negative = inhibition” value was 4.42% (inactive) and the cell number change worked out at 6.61%.

On to `Nc1ccc(S(=O)(=O)c2ccc(N)c(N)c2)cc1`, for which the “lipid storage change, negative = inhibition” value is 1.95% (inactive) and the cell number change was 15.7%. Consider `CC1CC(C)CN(C(=O)COC(=O)c2c[nH]c3ccccc23)C1` (stereo not drawn), for which the Potency was 0.92 µM (active) and the cell number change is -17%. For the molecule `Cc1ccc(OCc2ccc(-c3ccccc3)cc2)c([N+](=O)[O-])n1`, the outcome was inactive. `O=C1NC(c2ccccc2)=C(c2ccc3ccccc3n2)C(c2ccccc2)N1` (stereo not drawn): the “lipid storage change, negative = inhibition” value is 9.51% (inactive) and the cell number change was -0.112%. For `Cc1ccc(S(=O)(=O)CC(=O)N2CCCC2)cc1`, in that order: 0.497% (inactive) and -4.5%. On the same counts, the results for `COc1ccc(CCNC(=O)COC(=O)c2sc(C)nc2C)cc1` are -22.8% (inactive) and 13.9%. For `CC(=O)Nc1cccc(Oc2ccc3c(c2)C(=O)NC3=O)c1`, in that order: -10.3% (inactive) and -4.38%.

With `O=C(Cc1ccc(F)cc1)NCCc1ccc(F)cc1`, the “lipid storage change, negative = inhibition” value is 0.497% (inactive) and the cell number change worked out at -3.73%.

Turning to `COc1ccc(S(=O)Cc2ccc(C(=O)NC3CC3)o2)cc1` (stereo not drawn), the “lipid storage change, negative = inhibition” value is 12% (inactive) and the cell number change came out at 13.8%. For `COC(=O)CC1C(=O)NC2CCCCC2N1C(=O)c1ccccc1` (stereo not drawn), in that order: 9.33% (inactive) and -6.42%. On the same counts, the results for `CC(=O)OCC1=C(C(=O)O)N2C(=O)C(NC(=O)c3ccc(COc4ccc(Cl)cc4)o3)C2SC1` (stereo not drawn) are 6.11% (inactive) and 12.1%. As to `COc1cccc(/C=C2\SC(=O)N(CC(=O)NC3CCS(=O)(=O)C3)C2=O)c1` (stereo not drawn), the molecule was classed as inactive and the cell number change was 0.472%.

Consider `CC(=O)Cc1nsc(NC(=O)c2ccc(-c3cc(Cl)ccc3Cl)o2)n1`, for which the result was inactive and the cell number change was 15.1%. Turning to `COC(=O)C1=CN(c2cccc(C)c2)C=C(C(=O)OC)C1c1cc(OC)c(O)c([N+](=O)[O-])c1`, the Potency was 25.9 µM (active) and the cell number change was determined as -3.94%.

Consider `COc1ccccc1NC(=O)CCNC(=O)c1ccc(C)cc1`, for which the molecule was classed as inactive.

In the case of `CCOCCCNc1nc(-c2ccccc2)nc2ccccc12`, the Potency was 4.61 µM (active) and the cell number change was 9.97%. Regarding `Cc1cc(C)n(C(=O)CCCC(=O)n2nc(C)cc2C)n1`, the “lipid storage change, negative = inhibition” value is 9.69% (inactive) and the cell number change stood at -1.02%. Take `O=C(CSc1nc2c(c(=O)n1-c1ccc(F)cc1)SCC2)N1CCCC1`: the “lipid storage change, negative = inhibition” value is -0.194% (inactive) and the cell number change was -5.69%. With `COc1c(Br)cc2c(C)c(C(=O)O)oc2c1Br`, the “lipid storage change, negative = inhibition” value was -6.54% (inactive) and the cell number change was 24.7%. For the molecule `COc1ccccc1CCNC(=O)c1cc(-c2ccncc2)nc2ccc(Br)cc12`, the “lipid storage change, negative = inhibition” value was -8.45% (inactive) and the cell number change was -14.5%.

Regarding `CCN(c1ccccc1)S(=O)(=O)c1ccc2[nH]c(=O)[nH]c2c1`, the “lipid storage change, negative = inhibition” value is 13.3% (inactive) and the cell number change came to 8.44%. For `CC(=O)OCCn1c(C)[n+](CCOC(C)=O)c2cc(Cl)c(Cl)cc21`, in that order: 3.84% (inactive) and 13.2%. Take `O=C(COC(=O)c1ccccn1)Nc1cccc(Cl)c1Cl`: the “lipid storage change, negative = inhibition” value was 10.9% (inactive) and the cell number change worked out at -0.814%. For `CCc1nc2oc3ccccc3c(=O)c2c(=O)n1CCOC`, in that order: -1.96% [at 9.22 µM] (inactive) and 14.4%. For `COc1cc(S(=O)(=O)N2CCOCC2)ccc1NC(=O)COC(=O)c1ccccn1`, in that order: -3.84% (inactive) and 9.96%.
